# Experimental data: PMC11006913
# What was measured:
# Assay in all cases: PBM; 200 nM protein, PBS
# Settings in all cases: dsDNA, one strand shown
# SHOX [1] = molecular target: SHOX (Homo sapiens, UniProt O15266 103-189)
# CRX [2] = molecular target: CRX (Homo sapiens, UniProt O43186 26-111)
# CRX [3] = molecular target: CRX (Homo sapiens, UniProt O43186 26-111, E42D)
# HOXD13 [4] = molecular target: HOXD13 (Homo sapiens, UniProt P35453 263-343, T313R)
# SHOX [5] = molecular target: SHOX (Homo sapiens, UniProt O15266 103-189, R173C)
# HOXD13 [6] = molecular target: HOXD13 (Homo sapiens, UniProt P35453 263-343)
# HOXD13 [7] = molecular target: HOXD13 (Homo sapiens, UniProt P35453 263-343, T313A)
# CRX [8] = molecular target: CRX (Homo sapiens, UniProt O43186 26-111, R41L)
# HOXC9 [9] = molecular target: HOXC9 (Homo sapiens, UniProt P31274 178-260, K195R)
# HOXB6 [10] = molecular target: HOXB6 (Homo sapiens, UniProt P17509 132-218, K202E)
# HOXC9 [11] = molecular target: HOXC9 (Homo sapiens, UniProt P31274 178-260)
# MSX2 [12] = molecular target: MSX2 (Homo sapiens, UniProt P35548 130-214, R199I)
# HOXC9 [13] = molecular target: HOXC9 (Homo sapiens, UniProt P31274 178-260, R193K)
# MSX2 [14] = molecular target: MSX2 (Homo sapiens, UniProt P35548 130-214)
# HOXC9 [15] = molecular target: HOXC9 (Homo sapiens, UniProt P31274 178-260, R222W)
# MSX2 [16] = molecular target: MSX2 (Homo sapiens, UniProt P35548 130-214, F161Y)
# HOXB6 [17] = molecular target: HOXB6 (Homo sapiens, UniProt P17509 132-218)
# PITX2 = PITX2 (Homo sapiens, UniProt Q99697 72-157)
# PRRX1 [18] = molecular target: PRRX1 (Homo sapiens, UniProt P54821 80-166, F113S)
# PRRX1 [19] = molecular target: PRRX1 (Homo sapiens, UniProt P54821 80-166)
# Sequence of PRRX1 (Homo sapiens, UniProt P54821 80-166) (P54821 80-166): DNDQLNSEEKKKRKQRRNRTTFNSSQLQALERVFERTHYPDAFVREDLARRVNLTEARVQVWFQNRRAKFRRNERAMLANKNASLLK
# Sequence of SHOX (Homo sapiens, UniProt O15266 103-189, R173C) (O15266 103-189 R173C): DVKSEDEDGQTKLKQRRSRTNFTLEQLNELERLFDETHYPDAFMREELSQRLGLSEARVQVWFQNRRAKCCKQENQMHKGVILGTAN
# Sequence of SHOX (Homo sapiens, UniProt O15266 103-189) (O15266 103-189): as the sequence (O15266 103-189 R173C) above, with C71R counted along it
# Sequence of CRX (Homo sapiens, UniProt O43186 26-111) (O43186 26-111): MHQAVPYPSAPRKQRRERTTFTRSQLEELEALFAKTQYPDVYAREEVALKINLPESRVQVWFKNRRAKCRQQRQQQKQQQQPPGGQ
# Sequence of CRX (Homo sapiens, UniProt O43186 26-111, R41L) (O43186 26-111 R41L): as the sequence (O43186 26-111) above, with R16L counted along it
# Sequence of CRX (Homo sapiens, UniProt O43186 26-111, E42D) (O43186 26-111 E42D): as the sequence (O43186 26-111) above, with E17D counted along it
# Sequence of HOXD13 (Homo sapiens, UniProt P35453 263-343) (P35453 263-343): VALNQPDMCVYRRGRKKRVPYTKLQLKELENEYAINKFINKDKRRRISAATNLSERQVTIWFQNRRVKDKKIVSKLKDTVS
# Sequence of HOXC9 (Homo sapiens, UniProt P31274 178-260, K195R) (P31274 178-260 K195R): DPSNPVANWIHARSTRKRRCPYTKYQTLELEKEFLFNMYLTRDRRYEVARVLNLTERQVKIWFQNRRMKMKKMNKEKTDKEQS
# Sequence of PRRX1 (Homo sapiens, UniProt P54821 80-166, F113S) (P54821 80-166 F113S): as the sequence (P54821 80-166) above, with F34S counted along it
# Sequence of HOXC9 (Homo sapiens, UniProt P31274 178-260, R222W) (P31274 178-260 R222W): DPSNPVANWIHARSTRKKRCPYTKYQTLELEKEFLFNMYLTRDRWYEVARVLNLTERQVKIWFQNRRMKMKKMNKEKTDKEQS
# Sequence of HOXB6 (Homo sapiens, UniProt P17509 132-218, K202E) (P17509 132-218 K202E): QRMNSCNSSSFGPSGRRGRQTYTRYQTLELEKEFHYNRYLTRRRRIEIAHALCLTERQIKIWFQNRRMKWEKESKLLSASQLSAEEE
# Sequence of HOXD13 (Homo sapiens, UniProt P35453 263-343, T313R) (P35453 263-343 T313R): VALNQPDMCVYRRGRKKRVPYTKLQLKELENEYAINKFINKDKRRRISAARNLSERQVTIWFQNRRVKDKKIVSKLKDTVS
# Sequence of MSX2 (Homo sapiens, UniProt P35548 130-214, F161Y) (P35548 130-214 F161Y): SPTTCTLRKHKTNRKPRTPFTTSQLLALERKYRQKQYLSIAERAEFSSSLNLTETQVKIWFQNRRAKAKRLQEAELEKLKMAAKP
# Sequence of MSX2 (Homo sapiens, UniProt P35548 130-214, R199I) (P35548 130-214 R199I): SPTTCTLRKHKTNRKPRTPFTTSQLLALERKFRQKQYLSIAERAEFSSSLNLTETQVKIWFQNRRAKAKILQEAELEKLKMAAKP
# Sequence of HOXB6 (Homo sapiens, UniProt P17509 132-218) (P17509 132-218): as the sequence (P17509 132-218 K202E) above, with E71K counted along it
# Sequence of HOXC9 (Homo sapiens, UniProt P31274 178-260, R193K) (P31274 178-260 R193K): as the sequence (P31274 178-260 R222W) above, with R16K, W45R counted along it
# Sequence of HOXC9 (Homo sapiens, UniProt P31274 178-260) (P31274 178-260): as the sequence (P31274 178-260 R222W) above, with W45R counted along it
# Sequence of MSX2 (Homo sapiens, UniProt P35548 130-214) (P35548 130-214): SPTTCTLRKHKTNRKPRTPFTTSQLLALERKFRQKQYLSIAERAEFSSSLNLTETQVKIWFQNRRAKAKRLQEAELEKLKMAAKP
# Sequence of HOXD13 (Homo sapiens, UniProt P35453 263-343, T313A) (P35453 263-343 T313A): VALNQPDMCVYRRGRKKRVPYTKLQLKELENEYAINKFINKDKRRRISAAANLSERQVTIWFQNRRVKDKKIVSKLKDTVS
sequence,measurement,setting,value
GGCGGGCA,binding signal,SHOX [1],"7.13 upbm affinity estimate (log intensity, higher = more binding, comparable within an allelic series)"
same,binding signal,CRX [2],"8.31 upbm affinity estimate (log intensity, higher = more binding, comparable within an allelic series)"
same,binding signal,CRX [3],"8.21 upbm affinity estimate (log intensity, higher = more binding, comparable within an allelic series)"
same,binding signal,HOXD13 [4],"9.46 upbm affinity estimate (log intensity, higher = more binding, comparable within an allelic series)"
same,binding signal,SHOX [5],"7.15 upbm affinity estimate (log intensity, higher = more binding, comparable within an allelic series)"
same,binding signal,HOXD13 [6],"9.45 upbm affinity estimate (log intensity, higher = more binding, comparable within an allelic series)"
same,binding signal,HOXD13 [7],"9.59 upbm affinity estimate (log intensity, higher = more binding, comparable within an allelic series)"
same,binding signal,CRX [8],"8.39 upbm affinity estimate (log intensity, higher = more binding, comparable within an allelic series)"
CCAGGGAC,binding signal,SHOX [1],"7.08 upbm affinity estimate (log intensity, higher = more binding, comparable within an allelic series)"
same,binding signal,HOXC9 [9],"9.47 upbm affinity estimate (log intensity, higher = more binding, comparable within an allelic series)"
same,binding signal,HOXB6 [10],"8.97 upbm affinity estimate (log intensity, higher = more binding, comparable within an allelic series)"
same,binding signal,HOXC9 [11],"9.52 upbm affinity estimate (log intensity, higher = more binding, comparable within an allelic series)"
same,binding signal,MSX2 [12],"9.5 upbm affinity estimate (log intensity, higher = more binding, comparable within an allelic series)"
same,binding signal,SHOX [5],"7.17 upbm affinity estimate (log intensity, higher = more binding, comparable within an allelic series)"
same,binding signal,HOXC9 [13],"9.51 upbm affinity estimate (log intensity, higher = more binding, comparable within an allelic series)"
same,binding signal,MSX2 [14],"9.58 upbm affinity estimate (log intensity, higher = more binding, comparable within an allelic series)"
same,binding signal,HOXC9 [15],"9.62 upbm affinity estimate (log intensity, higher = more binding, comparable within an allelic series)"
same,binding signal,MSX2 [16],"9.57 upbm affinity estimate (log intensity, higher = more binding, comparable within an allelic series)"
same,binding signal,HOXB6 [17],"8.99 upbm affinity estimate (log intensity, higher = more binding, comparable within an allelic series)"
CGGATTAG,binding signal,SHOX [1],"8.9 upbm affinity estimate (log intensity, higher = more binding, comparable within an allelic series)"
same,binding signal,CRX [2],"13.6 upbm affinity estimate (log intensity, higher = more binding, comparable within an allelic series)"
same,binding signal,CRX [3],"13.7 upbm affinity estimate (log intensity, higher = more binding, comparable within an allelic series)"
same,binding signal,PITX2,"13.2 upbm affinity estimate (log intensity, higher = more binding, comparable within an allelic series)"
same,binding signal,CRX [8],"13.4 upbm affinity estimate (log intensity, higher = more binding, comparable within an allelic series)"
CGAACCGC,binding signal,SHOX [1],"7.29 upbm affinity estimate (log intensity, higher = more binding, comparable within an allelic series)"
same,binding signal,PRRX1 [18],"9.29 upbm affinity estimate (log intensity, higher = more binding, comparable within an allelic series)"
same,binding signal,SHOX [5],"7.2 upbm affinity estimate (log intensity, higher = more binding, comparable within an allelic series)"
same,binding signal,PRRX1 [19],"9.38 upbm affinity estimate (log intensity, higher = more binding, comparable within an allelic series)"
